Changes are numbered by the printed parent chain. In all, about 24,000 sequences were measured (“enrichment r”: median about 0.99, highest 2% from about 3.7 on). The entries come from a sample that favours the highest values as a whole.

B1: chr7:112757510:112757511:-_ENSG00000214194_ENST00000397764|hu_mus|FALSE|FALSE (ssRNA)
RNA: GGGAGUUCUACAGUCCGACGAUCCUUUCUUGCGUAUAUCCCCAAGCAAGCACAGAUGCCGGUAAUGCUGAGAACCACACCUAAUAAGAGUGCAAUCGCGUCUCCAGCUUCCACUGCUUCAACAACAGGCAGGAUCAAAAGCAGCAACAGAGGAUUGAGCAUCA
B2: chr9:49312907:49312908:-_ENSMUSG00000039542_ENSMUST00000166811|mus_hu|motif|central (ssRNA)
RNA: GGGAGUUCUACAGUCCGACGAUCAGCUGCAAUUUGGCAUUCGUCCUAUAAAAUAAGAGUCUACGUGGGAAUUGAAUUCAGCGGGAAAGGGUGACACACUUUGCAUACUGAACAAAUACAAAGUGAACAGAAAUUAUAACUUAUCAACAGAGGAUUGAGCAUCA
B3: chr6:168291551:168291552:+_ENSG00000130396_ENST00000400822|hu_hu|motif|central (ssRNA)
RNA: GGGAGUUCUACAGUCCGACGAUCGUGUUUCUUGGUUUUCUUUGGGAUGUGGUCUGGUGGCCUCCUCUUCAACUGAAAGACGGAAAUCCCUUUGUCACUUGGCCAUUCCCUGAAGAUUUGUAAAGGACACUCAUCAUCAUCAAGCAACAGAGGAUUGAGCAUCA
B4: 19737984_19738104_982_3pUTR_ENSG00000105849_ENST00000222567|human|control|control (ssRNA)
RNA: GGGAGUUCUACAGUCCGACGAUCGGUGGGGUAAAUUCGGCCUCUUCACUGUGUUUUCUUUUCUUUUUUUUCUUUUUAUGGUCACUUUGGUAACCACUGGAGUCACUGCCUUGGAAAACAGGGUCCUGGUCCUGAACUUCCUGGCAACAGAGGAUUGAGCAUCA
B5: chr1:220276048:220276049:+_ENSG00000067704_ENST00000302637|hu_hu|hu_hu_hu_mus_True|18_78 (ssRNA)
RNA: GGGAGUUCUACAGUCCGACGAUCGCAAAUUGCCUGGUUGGCGGGAAUUGUCCAAGGUUGUGUGGUCCAAACUAAAACGCUAACAGGGGAUGAGGCAUCUGUAAGAGACUCCAACUUUGGAGAAGGCCUCAGGAGGGGGAAUCUCAACAGAGGAUUGAGCAUCA
B6: chr5:143664956:143664957:-_ENSMUSG00000029580_ENSMUST00000100497|mus_hu|FALSE|FALSE (ssRNA)
RNA: GGGAGUUCUACAGUCCGACGAUCUCUCAAGUUGGGGGACAAAAAAGGGGGAAGGGGGGGCACGAAGGCUCAUCAUUCAAAAUAAAACAAAAUAAAAAAGUAUUAAGGCGAAGAUUAAAAAAAUUUUGCAUUACAUAAUUUACACAACAGAGGAUUGAGCAUCA
B7: chr6:114281168:114281169:-_ENSG00000196591_ENST00000368632|hu_hu|hu_hu_hu_mus_True|8_98 (ssRNA)
RNA: GGGAGUUCUACAGUCCGACGAUCUUCCAUUUUUCGGUAUAAGCCAUAAUUUAGCAGCAAGUUAUGAGUCAUCCGGAUUCUAUGAGGCUUCAUGGGAUGACCCUGGCCAUAAUAAUAAUUGCCAAUAUCACAGAUUCAGUAGUACAACAGAGGAUUGAGCAUCA
B8: chr14:102368134:102368135:+_ENSG00000078304_ENST00000445439|hu_hu|hu_hu_hu_mus_True|48_68 (ssRNA)
RNA: GGGAGUUCUACAGUCCGACGAUCAAGAGGCUCCAUGAUCUUCACAAACUCUGAUGGUUCAAUUACAUCUAAAAUCUCUUCUAAUUCGUUUAAGAACAUUACUUCUUUUGGACUGUGAGUCUUUGGCCAGUAUUUGAGAAGUGCCAACAGAGGAUUGAGCAUCA
B9: chr14:102368134:102368135:+_ENSG00000078304_ENST00000445439|hu_hu|hu_hu_hu_mus_True|68_88 (ssRNA)
RNA: B8 RNA with C48U, G87A
B10: chr19:58207738:58207739:+_ENSMUSG00000054843_ENSMUST00000077282|mus_mus|motif|central (ssRNA)
RNA: GGGAGUUCUACAGUCCGACGAUCUAAUUGGCCACAGAGUUAACAGUAGUGUGUGACAUUGCAUUAAUUCCAUAAUUAUCGGAAAUUCAAAAAUUUUAAAGUUUUAAGAACCUGGGGGAUUCACAGUGGAUGAGGCCUGACAGCCAACAGAGGAUUGAGCAUCA
B11: chr10:35314101:35314102:-_ENSG00000108094_ENST00000537177|hu_hu|FALSE|FALSE (ssRNA)
RNA: GGGAGUUCUACAGUCCGACGAUCUUCACCUGUACACAGAUAAUGUAACCAUGUAAGUUUCCUUCCACUGAAAUGUUGGCUAUAAAAUAAUUCAAACAUCUGUACACUUUUUUCUAAUUCCUGGGGAAUUGCAAACGUAGAUGACAACAGAGGAUUGAGCAUCA
B12: chr16:75327710:75327711:-_ENSG00000153774_ENST00000283882|hu_hu|FALSE|FALSE (ssRNA)
RNA: GGGAGUUCUACAGUCCGACGAUCAUUUAAGGACAAAUUUUUAAAAGUAAAGUGAAUGAAACCAUUUGUGAUUAAGAUACAUAGACAGAACUUCAAUGUAGAAAAAAAAAAGACCUUGCUGGGAAACAGAUGAUGAGAAACACUCAACAGAGGAUUGAGCAUCA
B13: chr5:143664956:143664957:-_ENSMUSG00000029580_ENSMUST00000100497|mus_mus|FALSE|FALSE (ssRNA)
RNA: GGGAGUUCUACAGUCCGACGAUCAUACAUCAAGUUGGGGGGACAAAAAAAAGGGAGGCCUCAGACCUGGGCCAUUCAGAAAUUAAAAACAAAAAUGAAGUAUUAAGGCGGAAGAUUUAAAAAAAUUUUUGCAGUACAUAAUUUCAACAGAGGAUUGAGCAUCA

This assay addresses T1, UNK ZnF1-3 (human, UniProt Q9C0B0 31-174).
T1 sequence: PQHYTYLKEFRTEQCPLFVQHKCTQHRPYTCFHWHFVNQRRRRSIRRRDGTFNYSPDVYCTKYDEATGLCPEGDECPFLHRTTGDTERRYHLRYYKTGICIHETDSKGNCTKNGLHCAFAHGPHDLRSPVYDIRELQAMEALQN
Description: nsRBNS (natural sequence RNA bind-n-seq); RBNS binding buffer (assumed for nsRBNS): 25 mM Tris pH 7.5, 150 mM KCl, 3 mM MgCl2, 0.01% Triton X-100, 500 ug/ml BSA, 20 U/ml SUPERase-In, 4 C; UNK is unkempt and MSI1 is Musashi-1; names of the RNAs are library labels; protein concentration not given here; high values mean tight binding.
For B1, the binding signal was determined as 1.38 enrichment R. On to B2, for which the binding signal amounted to 3.41 enrichment R. B3 showed a binding signal of 0.53 enrichment R. The same measure for B4: 0.463 enrichment R; for B5: 2.05 enrichment R; for B6: 8.16 enrichment R. With B7, the binding signal came to 0.99 enrichment R.

For the molecule B8, the binding signal worked out at 0.708 enrichment R. The molecule B9 showed a binding signal of 0.758 enrichment R. Regarding B10, the binding signal was 4.11 enrichment R. In turn, B11 gave a binding signal of 1.11 enrichment R. Molecule B12 came in with a binding signal of 1.71 enrichment R. Turning to B13, the binding signal was 6.75 enrichment R.

(Values after publication PMC12136788.)
